# Source: PubChem BioAssay (National Center for Advancing Translational Sciences (NCATS))
# Shown are actives, neighbours in structure and some others; about 12% of the full set was active somewhere.
# L3MBTL1 block = blocks human L3MBTL1. Q9Y468. AlphaScreen L3MBTL1–H3K9me1 peptide binding. Potency, µM (highest dose often 57.1 µM), inactives show at the highest dose activity, negative = inhibition, hits mostly inhibitors. hit rate 0.66% among 230,000. AID 485360; also: % is scaled to controls: 0 for no effect and ±100 for the full control effect; nearly all actives have a fitted effect of over 60% in size
# Target sequence (Q9Y468 whole entry, looked up): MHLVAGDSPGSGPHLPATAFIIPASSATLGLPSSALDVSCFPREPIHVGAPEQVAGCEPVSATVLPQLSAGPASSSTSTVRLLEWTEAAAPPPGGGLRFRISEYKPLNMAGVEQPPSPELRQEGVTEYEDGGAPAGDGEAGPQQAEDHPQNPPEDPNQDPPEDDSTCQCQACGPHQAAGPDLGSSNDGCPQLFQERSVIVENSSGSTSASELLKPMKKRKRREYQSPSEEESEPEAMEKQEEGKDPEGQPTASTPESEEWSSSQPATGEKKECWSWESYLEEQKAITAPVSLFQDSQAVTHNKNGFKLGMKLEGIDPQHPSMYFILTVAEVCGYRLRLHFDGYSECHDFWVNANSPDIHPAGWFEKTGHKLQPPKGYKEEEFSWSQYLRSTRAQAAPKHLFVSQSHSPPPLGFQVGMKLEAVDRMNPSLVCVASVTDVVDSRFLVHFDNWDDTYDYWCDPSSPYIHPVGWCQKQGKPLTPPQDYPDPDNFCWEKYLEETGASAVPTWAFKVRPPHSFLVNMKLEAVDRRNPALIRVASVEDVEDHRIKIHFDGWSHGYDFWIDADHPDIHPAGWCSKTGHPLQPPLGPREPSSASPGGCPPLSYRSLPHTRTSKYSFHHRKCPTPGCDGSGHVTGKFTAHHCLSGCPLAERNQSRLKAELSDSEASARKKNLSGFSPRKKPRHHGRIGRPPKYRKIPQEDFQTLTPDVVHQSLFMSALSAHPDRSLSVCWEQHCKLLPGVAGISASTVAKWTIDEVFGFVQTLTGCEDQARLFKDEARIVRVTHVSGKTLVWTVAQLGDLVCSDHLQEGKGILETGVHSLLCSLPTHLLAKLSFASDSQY
#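 First, the protein-peptide complex forms for 30 min at room temperature (L3MBTL1 50 nM, biotinylated H3K9me1 peptide 75 nM). Next, compounds are pin-transferred and incubated 30 min. Finally, AlphaScreen beads are added and read after 30 min.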
# Sfp PPTase inh = Sfp phosphopantetheinyl transferase inhibition; Q9F4F7; Biochemical Sfp PPTase activity, qHTS; Potency, µM, without a hit: largest response in the series, negative = inhibition, most hits filed as inhibitors; hit rate 3.5% among 310,000; AID 1490;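 also: the enzyme is Sfp with the accession as filed and its product quenches rhodamine fluorescence; 0% = enzyme reaction without inhibitor and -100% = no enzyme wells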
#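 With Hepes-Na pH 7.6 buffer containing 10 mM MgCl2, Sfp (15 nM) modified BHQ-2-YbbR (12.5 uM) using rhodamine-CoA (5 uM). Two reads 30 minutes apart at 525/598 nm yielded each well's rate.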
# HP1b chromo inh = inhibitors of HP1-beta chromodomain binding to methylated histone tails. AlphaScreen HP1-beta / biotin-H3K9me3 peptide binding. Potency, µM (doses to about 114 µM), for inactives: top-dose activity change, negative = inhibition, usual class: inhibitors. hit rate 0.56% among 390,000. AID 540317; also: nearly all actives have a fitted effect of over 70% in size
#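 Compound inhibition of the preformed complex between 50 nM HP1-beta and 50 nM biotinylated H3K9me3 peptide was read by AlphaScreen. Buffer was PBS pH 7.4 with 0.01% Tween-20. Incubations ran 30 min at room temperature, with 10 ug/mL donor/acceptor beads.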
# BAZ2B block = BAZ2B (human) inhibition. AID 504333. Q9UIF8. hit rate 4.4% among 360,000. AlphaScreen BAZ2B-H3K14Ac peptide displacement. Potency, µM (titrated, usually from 114 µM), for inactives: at the highest dose activity change, negative = inhibition, actives largely listed as inhibitors; also: % is scaled to controls: 0 for no effect and ±100 for the full control effect; nearly all actives have a fitted effect of over 60% in size
#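 BAZ2B 50 nM plus b-H3(5-23)K14Ac 50 nM, PBS pH 7.4/0.01% Tween-20, 30 min RT; compound added (max 110 uM), 30 min RT; streptavidin donor/Ni-chelate acceptor beads 10 ug/mL final, 20 min dark; AlphaScreen read.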
# G9a inh = blocks human histone lysine methyltransferase G9a | G9a H3K9 monomethylation, AlphaScreen, 2 h | Potency, µM (titrated, usually from 102 µM), inactives show at the top dose activity, negative = inhibition, hits mostly inhibitors | hit rate 8.8% among 350,000 | AID 504332; also: % is scaled to controls: 0 for no effect and ±100 for the full control effect; nearly all actives have a fitted effect of over 75% in size
#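 Readings reflect AlphaScreen signal from monomethyl-H3K9 antibody detection. HMT at 20 nM; substrate b-H3K9 500 nM; cofactor SAM 20 uM; 2 h RT reaction; compounds tested as titrations in qHTS with 15 min preincubation.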
# JMJD2A Tudor = blocks the human JMJD2A Tudor domain | O75164 | AlphaScreen JMJD2A-Tudor / H3K4me3 peptide binding | Potency, µM (top dose mostly 114 µM), without a hit: at the highest dose activity change, negative = inhibition, most hits filed as inhibitors | hit rate 4.4% among 390,000 | AID 504339; also: % is scaled to controls: 0 for no effect and ±100 for the full control effect; nearly all actives have a fitted effect of over 50% in size
# * = called active by the depositor; ? = inconclusive; . = no result given; [ ] = dose if it differs, or a comment. Calls follow the shape of the dose curve; as a rule, active = well fitted curve in the direction sought with a large enough effect; inconclusive = small, poorly fitted or top-dose-only effect, or another doubt; inactive = no such curve, though single readings can be large; an effect the other way counts as inactive or inconclusive. Potency is read from the fitted curve at half-maximal effect.
SMILES,L3MBTL1 block,Sfp PPTase inh,HP1b chromo inh,BAZ2B block,G9a inh,JMJD2A Tudor
Cc1ccc(N2C(=O)C(CC(=O)Nc3cccc(F)c3)N(C3CC3)C2=O)cc1 (configuration not stated),.,15%,42%,-16%,45µM*,-13%
Cc1cc(N2CCN(C)CC2)ccc1NC(=O)c1c2c(nc3ccccc13)CCN(Cc1ccccc1)C2,.,5%,-14%,?,35µM*,?
O=S(=O)(Nc1ccc(Cl)cc1NS(=O)(=O)c1ccccc1)c1ccccc1,.,.,0%[57 µM],.,.,-26%
COc1ccc(CNCCc2ccc(Cl)cc2)cc1OCc1ccccc1,.,-29%,?,56µM*,10µM*,40µM*
O=C(CSc1nnc(CNC(=O)c2ccccc2)o1)Nc1nccs1,.,13%,49%,79µM*,35%,?
CCOC(=O)C1=C(C)NC(C)=C(C(=O)OCC)C1c1cc2ccc(C)cc2[nH]c1=O,-3%,-13%,-5%,?,50µM*,-18%[57.1 µM]
CC1CCC(C(C)C)C(OCC(O)CN2CCCC(C)C2)C1 (configuration not stated),4%,21%,26%,-15%,-11%,-3%
CCC(=O)Nc1c(-c2cccs2)c(=O)c2ccccc2n1C,.,89µM*,20%,-37%,?,-19%
Cc1ccc(S(=O)(=O)N2CCOCC2)cc1NC(=O)CN1CCN(C)CC1,5%,.,14%,0%,-3%[59 µM],-15%
CC(=NNc1nc2ccccc2s1)c1ncccn1,.,.,-28%,.,.,45µM*
CCN(Cc1ccccc1)C(=O)CSc1ncn[nH]1,.,-10%,-3%,-5%,45µM*,-21%
CCOC(=O)c1[nH]c2c(c1Cc1ccccc1OC)C(=O)CC(c1ccc(OCC)cc1)C2 (configuration not stated),.,.,22%,-4%,0%[59 µM],-5%
C=CCN(C(=O)CCc1ccccc1OC)c1nc(-c2ccc(S(C)(=O)=O)cc2)cs1,.,-7%,4%,-24%,-1%,-12%
O=C(CC(Sc1ccc(Br)cc1)C(=O)O)c1ccc(F)cc1 (configuration not stated),.,45µM*,57%,-15%,?,20%
CCCC(=O)N1c2nc(C(C)C)nn2C2(CCCCC2)[C@@H]2CCCC[C@@H]21,.,.,34%,6%,3%[59 µM],0%
O=C(O)c1nn(Cc2ncc(-c3cccc(Cl)c3)o2)c(=O)c2ccccc12,.,10%,?,-20%,40µM*,-30%
COc1cc(SC)ccc1C(=O)Nc1ccc2c(c1)OCCO2,2%,-8%,3%,-22%,50µM*,-14%
Cc1ccc(-c2cc(-c3n[nH]c(=S)o3)c3ccccc3n2)cc1,-15%,-15%,30%,?,?,?
Cc1cc(C)c2c(c1)c(C)cc1nnc(SCC(=O)c3ccccc3)n12,.,.,55%,-18%,?,-11%
COC(=O)c1ccc(N=Cc2c(C(F)(F)F)[nH][nH]c2=O)cc1,11%,9%,22%,-22%,-14%,-6%
Nc1nc(NC(=O)c2ccccc2)nn1-c1ccccc1,-3%,-8%,61%,?,15%,-9%
O=C(Nc1ccc(F)c(Cl)c1)N1CCN(C(=O)c2nsc3ccccc23)CC1,.,.,37%,1%,-1%[59 µM],-1%
O=c1c(/C=N/Nc2ccccc2)c(Sc2nnnn2-c2ccccc2)nc2ccccn12,.,6%,9%,7%,-13%[12.7 µM],-15%
Nc1sc2c(c1C(=O)c1ccc(Cl)cc1)CCCC2,.,10%,.,.,.,.
COc1ccccc1NS(=O)(=O)c1ccc(OC)c([N+](=O)[O-])c1,3%,13%,-7%,-13%,3%,-22%
SMILES,L3MBTL1 block,Sfp PPTase inh,HP1b chromo inh,BAZ2B block,G9a inh,JMJD2A Tudor
Cc1cccc(-c2nc(CCNC(=O)c3ccccc3Br)cs2)c1,.,.,52%[57 µM],30%,0%[59 µM],-1%
Cc1cc(NC(=O)N2CCC(CN3CCOCC3)CC2)ccc1Br,.,.,42%,-2%,-4%[59 µM],-15%
CCn1c(=O)cc(OCC(=O)N2CCCCCC2)c2ccccc21,3%,7%,23%,11%,23%[59 µM],16%
CCOC(=O)CSc1ccc2nnc(-c3cccs3)n2n1,?,-5%,39%,5%,10µM*,-35%
COC(=O)CCC(=O)NC(=S)Nc1sc(C)c(C)c1C(N)=O,10%,-23%,1%,5%,8.9µM*,-25%
O=C1C(Cl)=C(NS(=O)(=O)c2ccc([N+](=O)[O-])cc2)C(=O)c2ccccc21,.,-18%,?,45µM*,-154%[59 µM],?
O=C(O)c1ccc2c(c1)C(=O)N([C@H](Cc1ccc(O)c(O)c1)C(=O)O)C2=O,-10%,79µM*,.,?,2µM*,89µM*
CC1CCCCC1NC(=O)c1ccc(S(=O)(=O)NNC(=O)c2ccncc2)cc1 (configuration not stated),.,?,27%,89µM*,.,3.5µM*
NC(=O)c1oc2ccccc2c1NC(=O)C1CCCCC1,5%,16%,30%,13%,-36%,-20%
CCCn1c(-c2ccc(F)cc2)nc2c(NCCCN(CCO)CCO)nc(C)nc21,.,-4%,.,.,.,.
COc1cccc(N2C(=O)C(CC(=O)Nc3ccccc3)N(C3CCCCC3)C2=O)c1 (configuration not stated),0%,3%,29%,-18%,-1%,-13%
COc1cc(NC(=O)c2cc(-c3cccc(OC)c3)n[nH]2)cc(OC)c1,.,.,47%,-19%,-5%[59 µM],-17%
CCOC(=O)c1c(N)sc2c1CCC(CC)C2 (configuration not stated),.,-17%,?,-29%,11µM*,-33%
CC(=O)c1cc(F)c(N2CCN(C(=O)Cc3ccccc3)CC2)cc1C,22%,6%,36%,56µM*,?,-5%
CC(=O)C1=C(C)OC(N)=C(C#N)C1c1cc([N+](=O)[O-])ccc1Cl (configuration not stated),12%,-4%,35%,-10%,.,-19%
